# Bioassay records from PubChem.
# DT40 TDP1 CPT – growth inhibition of DT40 Tdp1-/-;hTDP1 cells with camptothecin (screen for TDP1 inhibitors). Potency, µM (titrated, usually from 46.2 µM), without a hit: top-dose activity change, negative = growth inhibition, actives largely listed as inhibitors. 420,000 compounds, 12% hits. chicken DT40 Tdp1-/-;hTDP1 cells + 20 nM CPT, ATP luminescence, 48 h; further: potency means the concentration at half of the fitted maximal effect; nearly all actives have a fitted effect of over 55% in size
#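 Chicken DT40 Tdp1-/- cells complemented with human TDP1, 400 cells/well, exposed to compounds plus 20 nM camptothecin for at least 48 h at 37 C; viability read as ATP content by CellTiter-Glo luminescence.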
# IL-1B inflam inh – blocks inflammasome-driven IL-1 beta release | THP-1 LPS/ATP IL-1B secretion, AlphaLISA, 16 h; stronger effect = lower value | activity change, % at 57.5 µM | 360,000 compounds, 4.7% hits; in the data active means activity change below about -50%; inconclusive means mostly about -30% to -49%
#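 THP-1 cells pretreated 1 hr with compounds (up to 57.5 uM final), then stimulated with LPS (250 ng/mL final) plus ATP (1.25 mM final); secreted IL-1B measured by AlphaLISA after 16 hr, decreased signal indicating inhibition.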
# HT1080 IDH1KD tx – kills HT-1080 cells with IDH1 knockdown; HT-1080 IDH1 knockdown viability, ATP luminescence, 48 h; Potency, µM (doses to about 46.1 µM), inactives show top-dose activity, negative = toxicity, hits mostly cytotoxic; 360,000 compounds, 2% hits; AID 686971;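 further: potency means the concentration at half of the fitted maximal effect; 0% = DMSO wells and -100% = cell-free medium wells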
#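 Using the IDH1-knockdown HT-1080 line run in the same batch and compound series as the NT line, viability after 48 h at 37 °C was determined by CellTiter-Glo luminescence and expressed as % activity.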
# HT1080-NT tox – kills 2HG-producing HT-1080-NT fibrosarcoma cells; HT-1080-NT fibrosarcoma viability, CellTiter-Glo ATP luminescence, 48 h; Potency, µM (titrated, usually from 46.1 µM), for inactives: at the highest dose activity, negative = less viability, actives largely listed as cytotoxic; 360,000 compounds, 1.6% hits;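 further: NT is the 2HG producing partner of a matched IDH1 knockdown line; potency means the concentration at half of the fitted maximal effect; 0% = DMSO-treated cells and -100% = media-only wells without cells; nearly all actives have a fitted effect of over 55% in size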
#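 Toxicity toward the 2HG-producing NT line was scored as %Activity, normalised to DMSO and no-cell wells, from CellTiter-Glo luminescence after 48 hours' treatment.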
# DT40 TDP1 no CPT – qHTS for Inhibitors of human tyrosyl-DNA phosphodiesterase 1 (TDP1): qHTS in cells in absence of CPT; DT40 Tdp1-/- hTDP1 cells, no CPT, ATP luminescence, 48 h; Potency, µM (highest dose often 46.2 µM), without a hit: top-dose activity change, negative = growth inhibition, usual class: inhibitors; 420,000 compounds, 15% hits; further: potency means the concentration at half of the fitted maximal effect; nearly all actives have a fitted effect of over 55% in size
#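 Stably hTDP1-transfected Tdp1-null chicken DT40 cells were treated with library compounds minus camptothecin and grown for at least 48 hr at 37 °C, after which cellular ATP was quantified by luminescence.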
# * = called active by the depositor; ? = inconclusive; · = no result shown. Rows were chosen to be rich in hits. Some 19% of all compounds tested hit in one or more screens of this group. Unless noted, the call rests on the fitted dose curve; in most records, active means well fitted curve in the direction sought with a large enough effect; inconclusive means small, poorly fitted or top-dose-only effect, or another doubt; inactive means no such curve, though single readings can be large; an effect the other way counts as inactive or inconclusive. Unless noted, on the % scale 0 is the no-effect control and ±100 the full control effect.
SMILES,DT40 TDP1 CPT,IL-1B inflam inh,HT1080 IDH1KD tx,HT1080-NT tox,DT40 TDP1 no CPT
COc1ccccc1NC(=O)N(C)C[C@H]1OCc2cnnn2CCCC(=O)N([C@H](C)CO)C[C@H]1C,5.8%,6.1,0.3%,5.6%,5.8%
CCC(=O)Nc1ccccc1C(=O)OCc1ccc(C(=O)c2ccccc2)cc1,20.6µM*,6.6,-6.7%,-5.0%,?
Cc1ccc(NCc2ccc(O)c3ncccc23)cc1,?,-3.1,-25.1%,1.3%,?
CCOc1ccc(CCNS(=O)(=O)c2cccc3nsnc23)cc1OCC,-16.2%,-4.3,-0.4%,1.2%,-28.2%
c1ccc(CNc2nc(-c3ccccn3)nc3ccccc23)cc1,3.66µM*,-71.4*,?,?,3.66µM*
O=C(CCNC(=O)c1ccccc1Cl)NCC(c1ccco1)N1CCCC1 (configuration not stated),8.1%,-1.1,3.2%,1.2%,-14.9%
N#Cc1nc(/C=C/c2ccc(F)cc2)oc1N1CCN(c2ccccc2)CC1,-21.2%,·,·,·,-7.2%
Cc1sc(NC(=O)c2cccs2)nc1-c1ccccc1,23.1µM*,?,-16.5%,-12.9%,?
CCCCn1c(NCc2ccc(OC)cc2O)nc2ccccc21,14.6µM*,-17.7,-8.5%,-9.5%,10.3µM*
CCN1C(=O)C(=O)N(CC(=O)N(C)CC(=O)Nc2ccccc2C(F)(F)F)C1=O,-0.4%,-3.2,4.7%,0.6%,29.9%
CCOC(=O)c1cccc(NC(=O)/C=C/c2cccc([N+](=O)[O-])c2)c1,?,-9.7,18.7%,17.2%,?
Cc1ccc(/C=c2/sc3nnc(-c4ccccc4Cl)n3c2=O)o1,?,0.1,0.7%,7.3%,11.6µM*
CCCn1c(O)c(N=NC(=O)c2cccnc2)c2cc(Br)ccc21,16.4µM*,51.0,-21.7%,18.4µM*,?
CCc1c(C)c2cc3c(c(C)c2oc1=O)OCN(CCc1ccccc1F)C3,13µM*,·,·,·,16.4µM*
COc1ccccc1CNC(=O)C1CCCN(c2nnc(-n3c(C)ccc3C)s2)C1 (configuration not stated),16.4µM*,·,·,·,?
COc1ccc(C(=O)C=Cc2cccs2)c(O)c1,?,-54.2*,-18.2%,-18.8%,?
O=C(Nc1ccnn1C1CCN(Cc2ccc(CO)o2)CC1)c1ccccc1,-6.6%,21.0,0.2%,-11.0%,?
Cc1ccc(C)c(S(=O)(=O)N2CCN(C(=O)C3CC3C)CC2)c1 (configuration not stated),-12.1%,-2.8,5.5%,-1.2%,-27.7%
COC(=O)[C@@]1(Cc2ccc(F)cc2)[C@H]2c3cc(C(=O)N4CCCC4)n(CCF)c3C[C@H]2CN1C(=O)c1ccccc1,23.1µM*,?,-13.9%,?,23.1µM*
CC1CCCN(S(=O)(=O)c2cccc([N+](=O)[O-])c2)C1 (configuration not stated),-13.4%,-3.8,1.0%,-2.3%,?
COc1cc(NC(=O)Nc2nnc(N3CCCCCC3)s2)cc(OC)c1,23.1µM*,·,·,·,16.4µM*
Cc1sc2ncnc(N3CCC(C(=O)Nc4ccc(S(N)(=O)=O)cc4)CC3)c2c1C,?,-7.7,-1.3%,-18.7%,14.6µM*
CC(C)(CNc1ccc(S(=O)(=O)C(F)(F)F)cc1[N+](=O)[O-])N1CCOCC1,?,-53.1*,2.5%,-2.6%,?
COc1cccc(CC2(CO)CCCN(CC3=Cc4cc(Cl)ccc4OC3)C2)c1 (configuration not stated),-10.0%,-27.6,-14.5%,-6.8%,?
Cc1ccc2nc(Nc3ccc(C)c(Cl)c3)c3nncn3c2c1,?,28.4,14.5%,9.8%,?
SMILES,DT40 TDP1 CPT,IL-1B inflam inh,HT1080 IDH1KD tx,HT1080-NT tox,DT40 TDP1 no CPT
COc1ccc(OC)c(NC(=O)CN(C)S(=O)(=O)c2ccc(Cl)cc2)c1,-8.5%,10.2,9.1%,11.8%,-29.9%
COC(=O)C1=C(O)C2(C(=O)O)CC(C(=O)OC)=C(O)C(C(=O)O)(C1)C2,2.9%,·,2.3%,-2.1%,10.3µM*
O=C1/C(=C/N(C(=O)c2ccco2)c2ccc(Cl)cc2)Sc2ccccc21,23.1µM*,?,1.4%,-11.6%,16.4µM*
O=C(CC1C[C@H](C(=O)N2CCCCC2)[C@@]2(CCc3ccccc3)c3[nH]c4ccccc4c3CCN2C1=O)NCc1cccc(C(F)(F)F)c1 (some centres not stated),?,?,5.5%,7.5%,16.4µM*
COc1ccc(CNC(=O)C(c2ccncc2)N(C(=O)Cc2cccs2)c2ccccc2)cc1 (configuration not stated),?,2.2,5.4%,5.0%,?
O=C(NCCc1c[nH]c2ccccc12)/C(=C\c1cccnc1)NC(=O)c1ccccc1Br,?,0.0,-16.2%,-6.5%,?
O=[N+]([O-])c1ccc(N/N=C/c2cccc(O)c2O)cc1,?,?,?,?,14.6µM*
COc1cccc(CC2(CO)CCN(C(=O)NC3CCCCC3)CC2)c1,23.1µM*,18.2,14.7%,9.8%,-28.0%
c1ccc(N=Nc2ccc3cccccc2-3)cc1,-26.5%,-93.1*,-20.6%,-15.5%,?
Cc1noc(C)c1COc1ccc(C(=O)OCC(=O)Nc2ccc(S(N)(=O)=O)cc2)cc1,?,-20.1,-1.4%,13.5%,16.4µM*
O=[N+]([O-])c1ccc(CNc2cccc(F)c2)s1,4.6%,-52.0*,-3.6%,-23.6%,-27.6%
O=C(C1CC=CCC1)N1CCN(S(=O)(=O)c2ccc(F)cc2)CC1 (configuration not stated),6.8%,-8.5,3.6%,-3.3%,-0.9%
CC(=O)c1ccc2c3c(cccc13)CC2,2.9%,3.8,6.4%,13.2%,-14.5%
Nc1nonc1-n1nnc(C(=O)N/N=C/c2ccc(Br)cc2)c1CSC1=NCCS1,?,-101.5*,?,-10.6%,25.9µM*
